Data taken from PubChem BioAssay AID434961 (Broad Institute, 2010).
The whole screen tested about 7,700 compounds, of which about 15 (0.2%) were called active. Inconclusive results (about 6%) are left out. The full list was thinned out, with actives kept by preference. A number with no mark means an inactive call.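 Rule for the calls: active = more than half of replicate wells with inhibition above about 18% (limit read from the data, passing the limit was not always enough); inconclusive = exactly half of replicate wells above that limit; inactive = fewer than half of replicates above it.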

Each compound was assayed against Regulator of chromosome condensation (Homo sapiens) + GTP-binding nuclear protein Ran (Homo sapiens) + Importin subunit beta-1 (Homo sapiens) (UniProt P18754+P62826+Q14974) (assay: inhibitors of Ran–importin-beta complex formation, primary screen, biochemical, CFP-Ran/YFP-importin-beta FRET, RCC1, cell-free (AID 434961;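 note: 0% = DMSO wells and 100% inhibition = RanGDP control wells on each plate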)). Conditions: hits give high values, concentration not given here.

| SMILES | inhibition |
| --- | --- |
| CC(C)NC(=O)N(C)C[C@@H]1Oc2c(NC(=O)C3CCOCC3)cccc2C(=O)N([C@H](C)CO)C[C@H]1C | -0.0599% |
| CNC[C@@H]1Oc2ccc(NC(=O)CCC(F)(F)F)cc2C(=O)N([C@@H](C)CO)C[C@H]1C | 2.65% |
| C[C@H](CO)N1C[C@H](C)[C@@H](CN(C)Cc2ccncc2)Oc2c(NS(C)(=O)=O)cccc2C1=O | 29.9% (active) |
| Cc1ccc(S(=O)(=O)Nc2ccc3c(c2)CC(=O)N([C@H](C)CO)C[C@H](C)[C@@H](CN(C)Cc2ccncc2)O3)cc1 | 0.0587% |
| C[C@@H]1CN([C@@H](C)CO)C(=O)c2cc(NS(=O)(=O)c3cccs3)ccc2O[C@@H](C)CCCCO[C@@H]1CN(C)C | -3.73% |
| C[C@H]1CN([C@@H](C)CO)C(=O)c2cccc(NC(=O)c3ccc(-c4nccs4)cc3)c2O[C@H]1CN(C)C(=O)Nc1ccccc1 | 18.7% (active) |
| C[C@@H]1CCCCO[C@@H](CN(C)C(=O)CCC(F)(F)F)[C@H](C)CN([C@@H](C)CO)C(=O)c2cc(NC(=O)CCC(F)(F)F)ccc2O1 | -1.98% |
| CNC[C@H]1Oc2ccc(NC(=O)Cc3ccccc3)cc2C(=O)N([C@H](C)CO)C[C@@H]1C | -10.8% |
| C[C@@H]1CN([C@H](C)CO)C(=O)Cc2cc(NC(=O)Nc3ccccc3)ccc2O[C@H]1CN(C)CC1CC1 | -1.7% |
| C[C@@H]1CCCCO[C@H](CN(C)C(=O)Nc2ccccc2)[C@@H](C)CN([C@@H](C)CO)C(=O)c2cc(NC(=O)CCCN(C)C)ccc2O1 | -3.05% |
| C[C@@H]1CN([C@H](C)CO)C(=O)c2cc(NS(C)(=O)=O)ccc2O[C@@H](C)CCCCO[C@@H]1CN(C)Cc1ccncc1 | 30% (active) |
| C[C@@H]1CCCCO[C@@H](CN(C)C(=O)C2CCCCC2)[C@@H](C)CN([C@@H](C)CO)C(=O)c2cc(NS(C)(=O)=O)ccc2O1 | -4.64% |
| Cc1noc(C)c1NC(=O)N(C)C[C@@H]1Oc2ccc(N(C)C)cc2CC(=O)N([C@H](C)CO)C[C@H]1C | 24.7% (active) |
| Cc1noc(C)c1NC(=O)N(C)C[C@@H]1Oc2c(NS(C)(=O)=O)cccc2C(=O)N([C@H](C)CO)C[C@H]1C | -0.0899% |
| C[C@H]1CCCCO[C@@H](CN(C)C(=O)Cc2ccccc2)[C@@H](C)CN([C@@H](C)CO)C(=O)c2cc(NS(C)(=O)=O)ccc2O1 | 3.79% |
| Cc1noc(C)c1S(=O)(=O)Nc1ccc2c(c1)CC(=O)N([C@@H](C)CO)C[C@@H](C)[C@H](CN(C)C(=O)Nc1ccc(F)cc1)O2 | -0.469% |
| C[C@@H]1CCCCO[C@H](CN(C)Cc2ccc3c(c2)OCO3)[C@@H](C)CN([C@H](C)CO)C(=O)c2cc(NC(=O)CCCN(C)C)ccc2O1 | 20.5% (active) |
| Cc1noc(C)c1NC(=O)N(C)C[C@@H]1Oc2ccc(NC(=O)Nc3cccc4ccccc34)cc2C(=O)N([C@H](C)CO)C[C@H]1C | -0.0777% |
| C[C@@H]1CN([C@H](C)CO)C(=O)c2cc(NC(=O)C3CC3)ccc2O[C@H]1CN(C)Cc1ccc(Cl)c(Cl)c1 | 0.993% |

| SMILES | inhibition |
| --- | --- |
| C[C@@H]1CN([C@H](C)CO)C(=O)c2cc(NC(=O)Cc3ccccc3)ccc2O[C@@H]1CN(C)C(=O)NC1CCCCC1 | 1.32% |
| COc1ccc(CN(C)C[C@H]2Oc3ccc(NC(=O)Nc4ccc(C(F)(F)F)cc4)cc3C(=O)N([C@@H](C)CO)C[C@H]2C)cc1 | 31.1% (active) |
| C[C@@H]1CCCCO[C@H](CN(C)C(=O)Nc2ccccc2)[C@@H](C)CN([C@H](C)CO)C(=O)c2cc(NC(=O)Cc3ccccc3)ccc2O1 | 0.496% |
| C[C@H]1CCCCO[C@H](CN(C)Cc2ccc3c(c2)OCO3)[C@@H](C)CN([C@@H](C)CO)C(=O)c2cc(NC(=O)CCCN(C)C)ccc2O1 | -3.94% |
| Cc1noc(C)c1NC(=O)Nc1ccc2c(c1)C(=O)N([C@H](C)CO)C[C@@H](C)[C@@H](CN(C)C(=O)Nc1c(C)noc1C)OCCCC[C@@H](C)O2 | 20.4% (active) |
| C[C@H](CO)N1C[C@H](C)[C@@H](CN(C)Cc2ccc(C(=O)O)cc2)Oc2ccc(NC(=O)NC3CCCCC3)cc2C1=O | -0.0517% |
| C[C@@H]1CN([C@@H](C)CO)C(=O)CCCn2cc(nn2)CO[C@H]1CN(C)C(=O)Nc1ccc(-c2cccs2)cc1 | -3.35% |
| C[C@@H]1CN([C@@H](C)CO)C(=O)c2cc(NS(C)(=O)=O)ccc2O[C@@H](C)CCCCO[C@H]1CN(C)C(=O)Cc1ccccc1 | 20.6% (active) |
| C[C@@H]1CN([C@H](C)CO)C(=O)c2cc(NS(=O)(=O)c3ccccc3)ccc2O[C@@H](C)CCCCO[C@@H]1CN(C)Cc1ccc2c(c1)OCO2 | -2.27% |
| Cc1noc(C)c1NC(=O)N(C)C[C@@H]1OCCCC[C@@H](C)Oc2ccc(NC(=O)Cc3ccccc3)cc2C(=O)N([C@@H](C)CO)C[C@@H]1C | 4.99% |
| Cc1noc(C)c1NC(=O)N(C)C[C@@H]1Oc2ccc(N(C)C)cc2CC(=O)N([C@H](C)CO)C[C@@H]1C | 1.55% |
| COc1ccc(NC(=O)N(C)C[C@@H]2Oc3ncc(C#Cc4ccccc4)cc3C(=O)N([C@H](C)CO)C[C@@H]2C)cc1 | 2.4% |
| C[C@@H]1CCCCO[C@@H](CN(C)C(=O)CCC(F)(F)F)[C@@H](C)CN([C@@H](C)CO)C(=O)c2cc(NC(=O)CCC(F)(F)F)ccc2O1 | 17.9% (active) |
| C[C@H]1CN([C@@H](C)CO)C(=O)c2cccc(NS(=O)(=O)c3cn(C)cn3)c2O[C@H]1CN(C)C | 31% (active) |
| COC(=O)N(C)C[C@H]1OCc2cn(nn2)CCCC(=O)N([C@@H](C)CO)C[C@H]1C | 18.2% (active) |
| C[C@H](CO)N1C[C@H](C)[C@H](CN(C)C(=O)CCCN(C)C)OCCCC[C@H](C)Oc2ccc(NC(=O)Nc3cccc4ccccc34)cc2C1=O | 2.28% |
| C[C@H](CO)N1C[C@H](C)[C@@H](CN(C)C(=O)NC2CCCCC2)Oc2c(NS(=O)(=O)c3ccccc3)cccc2C1=O | 1.49% |
| C[C@@H]1CN([C@@H](C)CO)C(=O)c2cc(NS(C)(=O)=O)ccc2O[C@@H](C)CCCCO[C@@H]1CN(C)C(=O)Cc1ccccc1 | -3.41% |
| C[C@@H]1CCCCO[C@H](CN(C)C)[C@@H](C)CN([C@H](C)CO)C(=O)c2cc(NC(=O)Nc3ccc(F)cc3)ccc2O1 | 3.67% |
